Assay results: ChEMBL document CHEMBL3988442, “University of Dundee, Small-Polar-MMV Screening Library” (2021)

Experiments:
[1] = biological target: T1, Aspartate--tRNA(Asp/Asn) ligase (Mycobacterium tuberculosis (strain ATCC 25618 / H37Rv)) (UniProt P9WFW3); test: Assay for Asp RNA synthetase-1 from Mycobacterium tuberculosis; type: functional; design: scale not given: direction of the effect not stated beside the values; conditions: 30 µM; further: in the data most compounds retested in dose-response had high values
T1 sequence (whole entry): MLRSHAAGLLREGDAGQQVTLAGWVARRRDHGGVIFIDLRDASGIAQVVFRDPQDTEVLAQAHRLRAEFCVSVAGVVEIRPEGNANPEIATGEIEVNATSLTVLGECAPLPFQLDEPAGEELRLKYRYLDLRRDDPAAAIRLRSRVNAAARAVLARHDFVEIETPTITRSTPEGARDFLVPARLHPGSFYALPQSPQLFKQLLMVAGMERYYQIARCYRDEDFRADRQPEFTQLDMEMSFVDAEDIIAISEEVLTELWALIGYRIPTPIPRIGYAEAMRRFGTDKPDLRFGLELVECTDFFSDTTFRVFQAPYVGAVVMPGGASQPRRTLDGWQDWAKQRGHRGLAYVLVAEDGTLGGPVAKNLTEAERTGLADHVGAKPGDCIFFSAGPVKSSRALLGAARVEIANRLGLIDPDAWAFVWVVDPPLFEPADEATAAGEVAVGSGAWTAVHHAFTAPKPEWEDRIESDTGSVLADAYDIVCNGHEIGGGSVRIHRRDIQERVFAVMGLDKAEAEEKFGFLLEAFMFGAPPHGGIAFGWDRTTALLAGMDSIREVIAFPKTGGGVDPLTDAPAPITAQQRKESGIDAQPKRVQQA

[2] = biological target: Shiga toxin 2 (Escherichia coli O157:H7) (UniProt P09385+P09386); test: E. coli 0.157:H7 Shiga Toxin SOP - stx2 screening assay; type: functional; design: scale not given: direction of the effect not stated beside the values; conditions: 30 µM

O=C(Cc1csc(-c2ccc(Cl)cc2)n1)NC(C(=O)O)c1ccccc1 (stereo not drawn)
Percent Effect [1]: 1.86%
Percent Effect [2]: -21.9%

Cn1ccnc1CN1CCN(Cc2noc(-c3ccccc3)n2)CC1
Percent Effect [1]: -2.31%
Percent Effect [2]: -6.06%

CN(C)C(=O)c1cnc2n1CCN(Cc1ccccc1)C2
Percent Effect [1]: 0.632%
Percent Effect [2]: -28%

CCc1nc(COc2ccc(OCc3cnn(C)c3)cc2)no1
Percent Effect [1]: 0.524%
Percent Effect [2]: -31%

Cc1cnc(N2C[C@H]3C[C@H](C(=O)N(C)C)[C@@H](C2)O3)nc1
Percent Effect [1]: 2.79%
Percent Effect [2]: -23.4%

CN(C)C(=O)NCc1cc2n(n1)CCN(C[C@H]1[C@@H]3CNC[C@@H]31)C2
Percent Effect [1]: -4.99%
Percent Effect [2]: -21.2%

COC(=O)c1cc(OCC2CCC2)cc(C(=O)N[C@H]2CC[C@H](O)CC2)c1
Percent Effect [1]: 9.23%
Percent Effect [2]: -30.2%

CNc1ccc(CC2CCCN(C(=O)c3cnc(C)nc3)C2)nn1 (stereo not drawn)
Percent Effect [1]: 1.57%
Percent Effect [2]: -10.7%

O=S(=O)(C1CC1)N1CCC2(CC1)CC(Oc1cccnc1)CO2 (stereo not drawn)
Percent Effect [1]: 6.21%
Percent Effect [2]: -0.225%

CSCCC(=O)N1CCC(Oc2cc(C)ccc2F)(C(=O)O)CC1
Percent Effect [1]: -1.34%
Percent Effect [2]: -3.19%

Cc1ccc(OCC(=O)NS(=O)(=O)c2cccnc2)cc1C
Percent Effect [1]: -2.57%
Percent Effect [2]: 26.6%

Cc1ccccc1CC(=O)N(C)C1CCN(c2ccccn2)CC1
Percent Effect [1]: -1.19%
Percent Effect [2]: 6.11%

Cc1ccc(C(=O)N2CCN(C(=O)NC(C)Cn3ccnc3)CC2)o1 (stereo not drawn)
Percent Effect [1]: -1.92%
Percent Effect [2]: 17.6%

CC(C)(C)c1cnc(CN2CCCC2Cn2cccn2)o1 (stereo not drawn)
Percent Effect [1]: -3.34%
Percent Effect [2]: 0.322%

Cc1cnc(N2CCn3cc(CNC(=O)CC4CC4)nc3C2)nc1
Percent Effect [1]: 2.93%
Percent Effect [2]: -22.4%

CCOC(=O)CCCNC(=O)CN1CCN(c2ncccn2)CC1
Percent Effect [1]: 6.48%
Percent Effect [2]: -56.7%

CNc1snc(C)c1C(=O)N1CCCC(n2nc(C)cc2C)C1 (stereo not drawn)
Percent Effect [1]: -8.77%
Percent Effect [2]: -3.59%

O=S(=O)(NCC1(O)CCOc2ccccc21)c1cccs1 (stereo not drawn)
Percent Effect [1]: -0.546%
Percent Effect [2]: -8.71%

CNS(=O)(=O)c1cccc(CNC(=O)c2c(C)nn(C)c2C)c1
Percent Effect [1]: -4.44%
Percent Effect [2]: 8.19%

CCS(=O)(=O)N1C[C@H]2CN(Cc3cccnc3)C(=O)[C@H]2C1
Percent Effect [1]: 3.48%
Percent Effect [2]: -32.6%

Cc1nccc(-c2cccc(NCC(=O)N3CCc4sccc4C3)c2)n1
Percent Effect [1]: -0.955%
Percent Effect [2]: 8.31%

CN(C)C(=O)[C@@H]1CCO[C@@H]2CCN(Cc3ccc4c(c3)OCO4)C[C@@H]21
Percent Effect [1]: -0.534%
Percent Effect [2]: -27.6%

Cc1noc(C)c1CN1CC[C@@H](OCC2CC2)[C@@H](Cc2ccccc2)C1
Percent Effect [1]: 0.779%
Percent Effect [2]: 16%

CC(=O)Nc1nc(C(=O)N2CCCC(n3nc(C)cc3C)C2)cs1 (stereo not drawn)
Percent Effect [1]: -0.815%
Percent Effect [2]: 10.8%

Cc1cccc(CN2C[C@@H]3COC[C@]3(CNC(=O)N3CCCC3)C2)n1
Percent Effect [1]: 2.42%
Percent Effect [2]: 11.4%

CCn1ccnc1CNCC1CCN(CC(O)c2ccccc2)CC1 (stereo not drawn)
Percent Effect [1]: -3.48%
Percent Effect [2]: 0.429%

N#Cc1cccc(S(=O)(=O)NC(=O)COC2CCCC2)c1
Percent Effect [1]: 1.85%
Percent Effect [2]: -31%

O=C(Nc1ccc(CCN2CCC(O)CC2)cc1)C1CCOCC1
Percent Effect [1]: -1.86%
Percent Effect [2]: -38.6%

Cc1nc(CCCNC(=O)C2CC(=O)N(C3CC3)C2)sc1C (stereo not drawn)
Percent Effect [1]: 3.67%
Percent Effect [2]: -28.3%

CCN1CCN(C2CCN(Cc3nnc(C(C)(C)C)o3)CC2)C1=O
Percent Effect [1]: -1.73%
Percent Effect [2]: 25.7%

Cc1cnn(C2CN(Cc3nc(C(C)(C)C)no3)C2)c1
Percent Effect [1]: -0.0303%
Percent Effect [2]: -32.1%

CCN(CC)Cc1ccc(C(=O)N2CCN(CC(C)O)CC2)cc1 (stereo not drawn)
Percent Effect [1]: 0.607%
Percent Effect [2]: 8.97%

CCN(C(=O)c1ccc(-n2ncc(C#N)c2N)cc1)C1CCCC1
Percent Effect [1]: 6.53%
Percent Effect [2]: 6.02%

O=C(NCC1CC1)C1=NOC2(CCN(S(=O)(=O)c3cccs3)C2)C1 (stereo not drawn)
Percent Effect [1]: 2.15%
Percent Effect [2]: -4.25%

COCCN(C)CCN1CC2(CCN(C(=O)C3CCOC3)CC2)OC1=O (stereo not drawn)
Percent Effect [1]: -1.75%
Percent Effect [2]: -24.2%

Cc1noc(C)c1C(=O)NCC(c1ccc(F)cc1)N(C)C (stereo not drawn)
Percent Effect [1]: 1.51%
Percent Effect [2]: 16%

CC(C)OCCCNC(=O)CS(=O)(=O)Cc1ccc(Cl)c(Cl)c1
Percent Effect [1]: 5.22%
Percent Effect [2]: 30.4%

Cc1cnn(CC2CCCN2Cc2ncc(-c3ccccc3)o2)c1 (stereo not drawn)
Percent Effect [1]: 4.6%
Percent Effect [2]: 25.3%

OCCN1CCN(Cc2coc(-c3ccc(Cl)cc3)n2)CC1
Percent Effect [1]: 4.16%
Percent Effect [2]: 3.75%

O=C(Cn1ccc2ccccc21)NCc1ccc(C(=O)O)cc1
Percent Effect [1]: 5.27%
Percent Effect [2]: 6.55%

CC(C)c1nn(C)c(N2CCOCC2)c1CNCC(=O)N(C)C
Percent Effect [1]: -4.92%
Percent Effect [2]: -14.4%

CN(C)CC1CN(Cc2coc(-c3ccccc3Cl)n2)CCO1 (stereo not drawn)
Percent Effect [1]: -5.66%
Percent Effect [2]: -26.4%

CCc1[nH]ncc1C(=O)N1CCCC(n2ccnc2C(C)C)C1 (stereo not drawn)
Percent Effect [1]: 4.54%
Percent Effect [2]: 5.75%

Cc1nc(C)n(CC2CCCN2CCCOc2ccc(F)cc2)n1 (stereo not drawn)
Percent Effect [1]: -8.6%
Percent Effect [2]: 0.578%

COC(=O)C1CCN(C(=O)c2ccc(C)c(NS(C)(=O)=O)c2)CC1
Percent Effect [1]: -1.09%
Percent Effect [2]: -2.45%

c1ccc(-c2cc(CN3CCC(c4ccn[nH]4)CC3)on2)cc1
Percent Effect [1]: 2.46%
Percent Effect [2]: -49.6%

Cc1nc(C)n(C2CCCN(C(=O)c3ccc(N(C)C)nn3)C2)n1 (stereo not drawn)
Percent Effect [1]: 0.605%
Percent Effect [2]: 11.2%

Cc1noc(CN2CCOC(CN(C)C)C2)n1 (stereo not drawn)
Percent Effect [1]: -7.81%
Percent Effect [2]: -10.9%

CN(C)c1ncccc1CNC(=O)N1CCCC1CN1CCCCC1 (stereo not drawn)
Percent Effect [1]: -2.19%
Percent Effect [2]: -17.9%

O=C(Cc1ccccn1)N1CCN(CC2CC2)c2ncccc2C1
Percent Effect [1]: 5.6%
Percent Effect [2]: -12.7%

O=C1CCC2(CCCN(C(=O)c3cscn3)C2)CN1CCc1c[nH]cn1 (stereo not drawn)
Percent Effect [1]: 3.83%
Percent Effect [2]: -12.3%

Cn1c2c(ccc1=O)CC(NS(C)(=O)=O)CC2 (stereo not drawn)
Percent Effect [1]: -0.956%
Percent Effect [2]: -18%

CNC(=O)[C@@]12CCO[C@@H]1CCN(S(=O)(=O)c1cccc(C)c1)C2
Percent Effect [1]: -4.6%
Percent Effect [2]: 9.63%

CCn1ccnc1CN1CCCC(CO)(Cc2cccc(Cl)c2)C1 (stereo not drawn)
Percent Effect [1]: 10%
Percent Effect [2]: 15.9%

O=C(CN(Cc1ccccc1)CC1CCOCC1)Nc1nccs1
Percent Effect [1]: 2.07%
Percent Effect [2]: -19%

Cc1nc(C)n(CC2CCCCN2CCCS(=O)(=O)N(C)C)n1 (stereo not drawn)
Percent Effect [1]: 1.48%
Percent Effect [2]: -34.2%

CN(Cc1ccsc1)C(=O)Nc1cccnc1N1CCCC1
Percent Effect [1]: 1.88%
Percent Effect [2]: -69.4%

CN1Cc2c(C(=O)Nc3cccnc3)ncn2-c2ccccc2S1(=O)=O
Percent Effect [1]: -2.67%
Percent Effect [2]: 6.47%

Cc1n[nH]c(C)c1-c1cnc(CC2CCN(C)C2)cn1 (stereo not drawn)
Percent Effect [1]: -0.897%
Percent Effect [2]: -18.2%

CCC(=O)Nc1ccc(C(C)NC(=O)COCCOC)cc1 (stereo not drawn)
Percent Effect [1]: 0.539%
Percent Effect [2]: -16.3%

c1ccc2cc(OCCN3CCOC(Cn4cncn4)C3)ccc2c1 (stereo not drawn)
Percent Effect [1]: -2.92%
Percent Effect [2]: -29.2%

CCOCCCNC(=O)c1cc(C)nc(N2CCCC2)n1
Percent Effect [1]: -5.84%
Percent Effect [2]: -10.3%

CC(=O)N1CCC[C@H]1C(=O)NCCOc1cccc(Cl)c1
Percent Effect [1]: 1.97%
Percent Effect [2]: -31.3%

CCn1c(CN(C)C)nnc1C1CCN(Cc2ccccc2)CC1
Percent Effect [1]: -0.862%
Percent Effect [2]: -23.5%

O=C(CCc1ccccc1)N1CCn2cc(Cn3cncn3)nc2C1
Percent Effect [1]: -1.12%
Percent Effect [2]: -10%

O=C(c1cccnc1)N1CCc2ncnc(C3CCOC3)c2CC1 (stereo not drawn)
Percent Effect [1]: -5.37%
Percent Effect [2]: -9.92%

Cc1cnn(CCC(=O)N2CCN(c3ncccc3Cl)CC2)c1
Percent Effect [1]: -7%
Percent Effect [2]: 13.3%

O=C(NCc1ccc(F)cc1)N1CCC(C2OCCO2)CC1
Percent Effect [1]: 3.59%
Percent Effect [2]: 1.94%

Cc1csc(NC(=O)CN2CCC(c3ccnn3CCO)CC2)n1
Percent Effect [1]: -8.82%
Percent Effect [2]: -16.7%

CC(=O)N1CCn2c(COCc3csc(C)n3)cnc2C1C (stereo not drawn)
Percent Effect [1]: -3.29%
Percent Effect [2]: -18.6%

O=C(CN1CCCC(Cn2cncn2)C1)NCc1ccco1 (stereo not drawn)
Percent Effect [1]: -4.69%
Percent Effect [2]: 14.2%

NC(=O)CN1CCC(NC(=O)Nc2nccs2)CC1
Percent Effect [1]: -4.06%
Percent Effect [2]: -29.4%

c1cncc(OCc2noc3c2CN(Cc2ccoc2)CC3)c1
Percent Effect [1]: 2.82%
Percent Effect [2]: -31.1%

Cc1csc2c(=O)n3c(nc12)CCN(C(=O)c1cccnc1)CC3
Percent Effect [1]: -0.521%
Percent Effect [2]: 6.12%
